Source: PubChem
GALK inh = qHTS Assay for Inhibitors of Human Galactokinase (GALK); P51570; Purified GALK, Kinase-Glo residual ATP luminescence; Potency, µM (titrated, usually from 57.5 µM), for inactives: at the highest dose activity change, negative = inhibition, most hits filed as inhibitors; 270,000 compounds, 0.007% hits; also: potency is read from the fitted curve at half-maximal effect
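5 nM enzyme, 35 uM ATP, 100 uM galactose, 20 mM HEPES pH8.0, 5 mM MgCl2; 1 h RT; residual ATP by Kinase-Glo Plus luminescence, qHTS format.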
VP16 counter = VP16 counterscreen qHTS for inhibitors of ROR gamma transcriptional activity | Drosophila S2 Gal4-VP16 UAS-luciferase, luminescence, 20 h | Potency, µM (doses to about 53.6 µM), without a hit: at the highest dose activity, negative = inhibition, hits mostly inhibitors | 310,000 compounds, 3.5% hits | AID 2546, 2010;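 also: Gal4-VP16 expression switched on by copper sulfate through the metallothionein promoter; potency is read from the fitted curve at half-maximal effect; nearly all actives have a fitted effect of over 50% in size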
RORgamma inh = qHTS for inhibitors of ROR gamma transcriptional activity | Potency, µM (titrated, usually from 53.6 µM), without a hit: at the top dose activity change, negative = inhibition, most hits filed as inhibitors | Drosophila S2 Gal4-RORgamma UAS-luciferase reporter, 20 h | 310,000 compounds, 5.4% hits | Nuclear receptor ROR-gamma (Mus musculus), P51450; also: potency is read from the fitted curve at half-maximal effect; nearly all actives have a fitted effect of over 60% in size
Target sequence (P51450 whole entry, looked up, the tested form may be a part): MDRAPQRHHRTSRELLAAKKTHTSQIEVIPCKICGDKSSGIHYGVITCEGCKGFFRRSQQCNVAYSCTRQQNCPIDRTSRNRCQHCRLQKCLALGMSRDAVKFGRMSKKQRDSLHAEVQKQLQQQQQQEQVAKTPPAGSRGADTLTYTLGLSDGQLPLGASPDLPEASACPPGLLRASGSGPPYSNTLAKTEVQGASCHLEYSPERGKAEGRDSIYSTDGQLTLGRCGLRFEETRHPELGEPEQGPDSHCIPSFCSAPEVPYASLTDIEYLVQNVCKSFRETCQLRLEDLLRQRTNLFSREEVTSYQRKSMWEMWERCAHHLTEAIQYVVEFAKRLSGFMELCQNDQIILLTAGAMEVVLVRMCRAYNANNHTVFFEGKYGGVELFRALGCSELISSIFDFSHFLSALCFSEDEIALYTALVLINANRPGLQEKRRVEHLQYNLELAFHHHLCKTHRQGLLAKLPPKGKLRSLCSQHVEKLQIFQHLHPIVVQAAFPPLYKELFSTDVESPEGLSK
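Stably transfected Drosophila Schneider cells are the test system, with ROR gamma fused to Gal4 and luciferase under UAS control; luminescence is read after 20 hr of 700 uM copper sulfate induction at ambient temperature.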
TrxR1 substrate = qHTS Assay for Substrates of Mammalian Selenoprotein Thioredoxin Reductase 1 (TrxR1): qHTS | Thioredoxin reductase 1, cytoplasmic (Rattus norvegicus), O89049 | purified TrxR1 substrate turnover, NADPH consumption readout | Potency, µM (titrated, usually from 114 µM), without a hit: at the top dose activity change, negative = substrate turnover | 390,000 compounds, 0.01% hits; also: potency is read from the fitted curve at half-maximal effect; nearly all actives have a fitted effect of over 50% in size
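Rat TrxR1, dispensed at 90 nM, was prereduced with 400 uM NADPH (final) for 5 min at ~22 deg C, then incubated with compound 15 min before 400 uM selenite. A first-read NADPH fluorescence drop versus no-compound background flagged substrates.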
FBPA coupling cs = qHTS Assay for Inhibitors of Fructose-1,6-bisphosphate Aldolase from Giardia Lamblia: Coupling assay counterscreen. coupling enzyme system counterscreen, AmpLite Red fluorescence. activity change, negative = inhibition, % at 58.2 µM, hits read low. 290,000 compounds, 0.67% hits. AID 2472, 2010; in the data active = activity change below about -30%
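Final compound at 57.5 uM, incubated 10 min at RT with coupling enzyme reagent (glyceraldehyde-3-phosphate), then 20 min with substrate and AmpLite Red detection. Fluorescence read at 525/598 nm; tests interference with the coupling assay, not aldolase inhibition.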
rTrxR1 inhibitor = qHTS Assay for Inhibitors of Mammalian Selenoprotein Thioredoxin Reductase 1 (TrxR1): qHTS; Thioredoxin reductase 1, cytoplasmic (Rattus norvegicus), O89049; recombinant rTrxR1, NADPH fluorescence consumption, selenite substrate; Potency, µM (titrated, usually from 114 µM), for inactives: at the highest dose activity change, negative = inhibition, actives largely listed as inhibitors; 390,000 compounds, 1% hits; also: potency is read from the fitted curve at half-maximal effect; nearly all actives have a fitted effect of over 65% in size
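Rat TrxR1 (90 nM in the dispensed reagent) was pre-reduced with 400 uM NADPH for 5 min at room temperature, then incubated with compound for 15 min. After 400 uM selenite was added, NADPH fluorescence (Ex 340/Em 450 nm) was followed for 8 min.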
* = called active by the depositor; u = inconclusive; x = not tested or not shown; [ ] = remark or other dose. Sampled rows, rich in hits. Any-hit rate of the full collection: about 5.9%. Unless noted, calls follow the shape of the dose curve; as a rule, active = well fitted curve in the direction sought with a large enough effect; inconclusive = small, poorly fitted or top-dose-only effect, or another doubt; inactive = no such curve, though single readings can be large; an effect the other way counts as inactive or inconclusive. % is scaled to controls: 0 for no effect and ±100 for the full control effect.

SMILES	GALK inh	VP16 counter	RORgamma inh	TrxR1 substrate	FBPA coupling cs	rTrxR1 inhibitor
CC(=O)Nc1ccc(SCC(c2ccccc2)N2CCN(CCc3ccccc3)CCC2=O)cc1 (stereo not drawn)	x	8.3%	40.3%	0.2%	-1.7	-19.0%
CCOC(=O)N1CCN(C(=O)c2ccc3c(=O)n(Cc4ccc(OC)cc4)c(=S)[nH]c3c2)CC1	1.2%	u	26.1%	-11.3%	1.9	-18.6%
CCCCN=C1NN=C(c2ccc(C)c(C)c2)CS1	-2.3%	12.6µM*	7.08µM*	-6.4%	-3.9	23.2%[57.1 µM]
C/C(CC(=O)Nc1ccc(Cl)c(Cl)c1)=N\NC(N)=S	-1.6%	11.2µM*	5.62µM*	-12.4%	-2.9	u
NC(=O)c1c(N)sc2c1CCCC2	1.1%	4.8%	-4.0%	3.9%	-20.5	50.1µM*
C/C(=N\NC(=O)c1ccoc1C)c1ccc(Br)s1	-4.1%	11.2µM*	6.31µM*	2.1%	x	22.3%
COC(=O)c1cc2oc3ccccc3c2n1Cc1ccccc1Cl	x	x	x	58.3%	x	45.6%
Cc1ccccc1-n1nc(C(=O)c2cccs2)cc(-c2nc3ccccc3[nH]2)c1=N	1.3%	0.891µM*	0.708µM*	-1.2%	0.9	15.5%
Cc1ccc(C(=O)Nc2ncc(Cc3ccc(F)cc3)s2)o1	-1.5%	u	u	-2.9%	-1.5	-5.3%
C=CCNC(=O)/C(C#N)=C/c1cc(Br)ccc1OC	-4.8%	u	12.6µM*	5.6%	3.0	-2.3%
C(=N\N=C\c1ccccn1)/c1ccccn1	-2.5%	-9.3%	-18.6%	-1.9%	-1.8	15.0%
CCCCSc1nc(NCc2ccco2)c2c3c(sc2n1)COC(C)(C)C3	-0.1%	-12.4%	16.3%	4.8%	-2.8	-11.9%
Cc1ccc(Nc2nc(CSc3nnc(-c4ccc(F)cc4)n3C)cs2)cc1	0.7%	2.6%	11.2µM*	-4.2%	0.2	u
CCOCCCNC(=O)C(c1ccc(C)cc1)N(Cc1ccc2c(c1)OCO2)C(=O)c1ccccn1 (stereo not drawn)	9.0%	-23.2%	23.0%	-9.6%	-1.2	13.3%[57.1 µM]
CN(C)CCCNc1cc(C(C)(C)C)nc2c(-c3ccc(Cl)cc3)cnn12	-7.2%	14.1µM*	2µM*	51.3%	-3.2	31.2%[57.1 µM]
COc1ccc(S(=O)(=O)N2CN(Cc3ccco3)c3nc4ccccc4nc32)cc1	-1.8%	-26.8%	-19.2%	21.7%	-3.0	35.5µM*
CCOC(=O)CSc1nc(N)c(C#N)c(-c2ccc(OCC)cc2)c1C#N	-1.9%	-8.8%	-9.5%	29.2%	1.4	-0.5%
COc1ccc(/C=N/NC(=O)c2cccc(C(=O)N/N=C/c3ccc(OC)cc3)n2)cc1	2.6%	-23.5%	-22.8%	46.0%	1.5	50.1µM*
CCn1c(O)c(C#N)c(C)cc1=O	x	-0.7%	-2.0%	3.8%[57.1 µM]	-25.8	16.6%[57.1 µM]
Cc1c(CNCCCc2ccccc2)c(C(=O)O)c(C)n1Cc1cccc(Cl)c1	x	x	x	0.9%	x	-8.5%
COc1ccccc1N(CC(=O)NCC1CCCO1)C(=O)Cn1nnc(-c2cccs2)n1 (stereo not drawn)	-2.7%	5.2%	-23.1%	6.4%[11.4 µM]	-0.3	24.4%[11.4 µM]
CCCC(C)NC(=S)Nc1cc(C)cc(C)c1 (stereo not drawn)	-0.5%	6.31µM*	1.41µM*	9.9%[57.1 µM]	0.0	4.3%[57.1 µM]
CC(C)CC1NC(=S)N(C2CCCCC2)C1=O (stereo not drawn)	-2.2%	u	u	-10.7%[57.1 µM]	x	9.3%[57.1 µM]
O=C(NNc1ncnc2c1cnn2-c1ccc(F)cc1)c1cccs1	2.2%	-5.1%	12.6µM*	7.4%[57.1 µM]	-0.4	25.1%[57.1 µM]
COc1ccc(CCNC(=O)C(=O)NCC2OCCN2S(=O)(=O)c2ccc(OC)cc2)cc1 (stereo not drawn)	x	-0.2%	38.3%	6.6%[57.1 µM]	-4.0	3.6%[57.1 µM]
SMILES	GALK inh	VP16 counter	RORgamma inh	TrxR1 substrate	FBPA coupling cs	rTrxR1 inhibitor
CN(C)c1ccc(-c2nc3ccccc3n2C)cc1	6.6%	u	3.98µM*	535.1%	0.5	52.9%
CCCCCC(=O)NNC(=S)NC(=O)c1cccc([N+](=O)[O-])c1	x	5.01µM*	3.55µM*	7.4%[0.457 µM]	-1.7	u
Cc1cccc2cc(/C=N/NC(=O)c3ccccc3O)c(Cl)nc12	x	u	10µM*	2.0%	-3.0	-0.5%
N#Cc1c(Nc2ccccc2Cl)s[nH]c1=O	1.0%	3.16µM*	1.26µM*	0.9%	9.3	-14.2%
COc1cc2c(C(=O)NCCCN3CC(C)CC(C)C3)cn(CC(C)C)c(=O)c2cc1OC (stereo not drawn)	0.5%	-3.4%	-0.8%	10.5%[57.1 µM]	-0.1	-39.1%
N#Cc1ccccc1NC(=O)c1cnc(N2CCOCC2)c2ccccc12	x	x	x	-1.2%[57.1 µM]	x	12.5%[57.1 µM]
COC(=O)C1=C(C)N(Cc2ccco2)C(=O)/C1=C\c1ccc([N+](=O)[O-])cc1	6.6%	-3.6%	-2.8%	-1.5%	-0.8	20µM*
O=C(N/N=C\c1ccccc1O)c1ccccc1O	x	35.5µM*	1µM*	x	-4.1	x
CC(NC(=O)Cn1ncc(Cl)c(Cl)c1=O)C12CC3CC(CC(C3)C1)C2 (stereo not drawn)	-2.7%	u	12.6µM*	11.2%[57.1 µM]	3.6	-55.7%
COc1ccccc1/C=C1\CCCC2=C1Nc1nnnn1C2c1ccccc1OC (stereo not drawn)	-1.0%	14.1µM*	u	8.4%	-6.3	u
CCOc1ccc2c(c1)n([O-])c1c([n+]2=O)CCCC1	-1.0%	u	12.6µM*	31.9%	-57.6*	50.1µM*
CCCc1cc(C(=O)NNC(=S)NCC2CCCO2)cs1 (stereo not drawn)	1.7%	-20.0%	-6.8%	10.1%[57.1 µM]	0.0	14.1%[57.1 µM]
O=C(NCc1cc([N+](=O)[O-])ccc1O)c1cccnc1Sc1ccccc1Cl	4.3%	2.82µM*	3.55µM*	-12.2%	x	2.7%
Cc1ccc(C)c(OCCC(=O)OCC(=O)N2CCN(S(=O)(=O)c3ccc(Cl)cc3)CC2)c1	x	x	x	0.2%	x	-22.6%
Cc1ccc(-c2cn3c(=O)cc(C)[nH]c3n2)cc1	1.3%	7.94µM*	7.94µM*	91.5%	-2.1	39.7%
CCc1ccc(NC(=O)c2cnn3ccccc23)cc1	3.8%	u	12.6µM*	-3.7%	-6.5	8.9%
COCCn1nnnc1CN(CCc1ccccc1)Cc1cc2cc(OC)ccc2[nH]c1=O	x	x	x	12.5%	x	-24.2%
Cc1ccc([N+](=O)[O-])cc1N=Nc1c(-c2ccc([N+](=O)[O-])cc2)[nH]n(C(N)=S)c1=O	-5.1%	-10.9%	0.316µM*	-7.3%	-0.9	3.7%
COc1ccc(-c2nc(-c3ccccc3)c(-c3ccccc3)[nH]2)cc1Br	x	x	x	-5.4%	x	-11.6%
COc1ccc(C(=O)NNC(=O)C2CCCO2)cc1 (stereo not drawn)	-2.1%	2.5%	-3.8%	-4.1%	2.6	0.5%
COc1cc2[nH]c(=S)n(Cc3ccco3)c(=O)c2cc1OC	0.6%	u	11.2µM*	5.4%	4.2	-19.6%
Cc1ccc(S(=O)(=O)/N=C(\Sc2ccccc2)c2ccccc2)cc1	3.4%	-6.2%	-8.3%	14.2%	2.4	2.82µM*
